Hit rate of the full screen: of about 340,000 compounds, about 8,500 (2.5%) were called active.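 The calls were made as follows: active = melting temperature shift of at least 10% of the positive control shift, at one fixed dose; inactive = the rest.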 Many of the other results were omitted from the sample, so actives are more common in it than they were.
These compounds were tested on Glutamate receptor ionotropic, NMDA 3A (GRIN3A) ligand-binding domain (assay: binders of NR3A ligand-binding domain, primary screen, biophysical, differential scanning fluorimetry, uHTS (AID 1259313)). Conditions: NR3A LBD differential scanning fluorimetry, at 25 µM, active compounds read high, 0% = protein alone, 100% = glycine-bound protein.

Tm shift relative to glycine control, inactive:
O=[N+]([O-])c1ccccc1SNc1ccccn1 1.04%
COc1ccc(S(=O)(=O)N2CCCCC2)cc1NC(=O)c1cc([N+](=O)[O-])ccc1N1CCOCC1 -1.87%
Cc1cc(NS(=O)(=O)c2ccc(NC(=O)C(C)Oc3cccc(C)c3C)cc2)nc(C)n1 (centres undefined) 3.5%
O=C(CNCCO)NC12CC3CC(CC(C3)C1)C2 -0.61%
NC(=O)c1oc2ccccc2c1NC(=O)Cc1ccccc1 -1.3%
O=C(CCCN1C(=O)CSc2ncccc21)N1CCN(c2cccc(C(F)(F)F)c2)CC1 -1.45%
CC(=O)c1ccc(NC(=O)CCNS(=O)(=O)c2cc(Br)cnc2N)cc1 -12.8%
C#CCOCCOCCOCCNc1nc(N2CCN(C(=O)[C@H](CCC(=O)O)n3cc(CN)nn3)CC2)nc(N2CCN(C(=O)[C@H](CCC(=O)O)n3cc(CN)nn3)CC2)n1 1.02%
CCOC(=O)Cc1csc(NC(=O)COc2ccc3c(C)cc(=O)oc3c2)n1 -1.92%
O=C(CCNC(=O)Cn1ccc2ccccc2c1=O)NCCC1=CCCCC1 -1.72%
O=C(CCC(=O)NNc1nc2ccccc2c2nc(-c3ccccc3)nn12)NCCCN1CCCC1=O 0.34%
CCn1c(SCC(=O)c2ccc3ccccc3c2)nnc1-c1cccs1 -0.65%
O=C(Nc1cccc(Br)c1)c1ccc2snnc2c1 -4.74%
CCCC(=O)Nc1ccc(C(=O)N/N=C/c2ccc[nH]2)cc1 0.18%
Cc1cc(C)cc(NC(=O)Cn2cnc3c(nnn3Cc3ccc(F)cc3)c2=O)c1 3.35%
Cc1c(Nc2nc3ccccc3nc2NS(=O)(=O)c2cccs2)c(=O)n(-c2ccccc2)n1C 0.52%
CCNc1nc(N)nc(-c2cc(Cl)ccc2OC)n1 1.29%
Cc1ccc(Nc2c(O)nc[nH]c2=O)cc1C -3.98%
Cc1ccc(S(=O)(=O)NCCc2nnc3ccc(SCc4cccnc4)nn23)cc1 -2.44%
CC(C)c1ccc(NC(=S)NC2CC3C=CC2C3)cc1 (centres undefined) 0.48%
CN(CC(=O)Nc1ccccc1[N+](=O)[O-])Cc1ccc(Br)cc1 -2.8%
Cc1nn(-c2ccccc2)c2[nH]c(C(F)(F)F)cc(=O)c12 -11.2%
Cc1c(Cl)cccc1NC(=O)CC1SC(=NCC2CCCO2)NC1=O (centres undefined) -1.26%
COc1ccc(CC(=O)NCc2nnc(SCC(=O)Nc3nccs3)n2C)cc1 0.45%
COc1ccc(N2C(=O)C3C(C2=O)C(C(=O)c2ccccc2)N2CCCC32)cc1 (centres undefined) -1.47%
COc1ccccc1C(=O)OCC(=O)NCCNC(=O)COC(=O)c1ccccc1OC -2.11%
COCC(C)OC(=O)c1c(N)n(CCCN2CCOCC2)c2nc3ccccc3nc12 (centres undefined) -0.69%
COc1ccc(N2C(=O)C(CC(=O)Nc3ccccc3)N(Cc3ccc(OC)c(OC)c3)C2=O)cc1 (centres undefined) -3.64%
COc1ccc(S(=O)(=O)NNC(=O)Nc2ccc(C)cc2)c(OC)c1 -2.73%
CCCCn1c(N)c(N(CCC(C)C)C(=O)CC2OC(=O)c3ccccc32)c(=O)[nH]c1=O (centres undefined) -1.19%
O=C(Cc1ccccc1)Nc1ccc(C(=O)Nc2ccccc2C(=O)O)cc1 0.78%
CCN1C(=O)[C@H]2[C@@H](c3ccc(-c4ccc(F)cc4)cc3)N[C@@](Cc3ccccc3)(C(=O)OC)[C@H]2C1=O 1.35%
COc1ccc(NS(=O)(=O)c2ccc(NC(=O)c3ccc(N(C)S(C)(=O)=O)cc3)cc2)cc1 -0.38%
Brc1ccccc1CN1CCC(Cc2ccccc2)CC1 0.68%
Cc1ccc(C)c(NC(=S)NNC(=O)c2csc(C)c2)c1 1.94%
Cc1ccc(C(=O)N2CCN(S(=O)(=O)N3CCOCC3)CC2)cc1 -1.26%
O=C(COC(=O)c1ccccc1Cl)NC1CCCCCCC1 1.11%
N#CCCN(CCC#N)c1nnc(-c2ccccc2)s1 2.17%
CCOc1cc2[nH]c(=S)n(Cc3ccc(C(=O)NCCOC)cc3)c(=O)c2cc1OCC -2.12%
Cc1ccc(N2C(=O)S/C(=C/c3cn(C)c4ccccc34)C2=O)cc1 1.52%
O=C(CC1C(=O)NCCN1C(=O)c1ccc([N+](=O)[O-])cc1)Nc1cccc(Cl)c1 (centres undefined) 0.67%
Cc1ccc(Cl)c(OCC(=O)NN2CCN(C)CC2)c1 -1.17%
COc1ccccc1C(=O)NC(=O)COC(=O)C1CC1 -1.81%
Cc1ccc2[nH]cc(CCCN3C(=O)c4ccccc4C3=O)c2c1 -9.79%
S=c1[nH]c2ccccc2c2ccccc12 -5.09%
NC(=O)C(Cc1ccccc1)NC(=O)C12CC3CC(CC(C3)C1)C2 (centres undefined) 1.38%
O=C(CCNC(=O)c1ccc(Br)cc1)Nc1cccc(S(=O)(=O)N2CCCCC2)c1 -8.95%
Cc1ccccc1Nc1nnc(SCC(=O)c2cc3ccccc3o2)s1 -23.4%
COC(=O)c1ccc(CN(c2ccccc2OC)S(=O)(=O)c2cccs2)o1 0%
Cn1c(SCc2ccc(F)cc2)nnc1-c1ccncc1 1.71%
CCSc1nnc(SCC(=O)NNC(=O)c2ccccc2F)s1 0.44%
Cc1ccc(C2=NN(C)c3nc4ccccc4n3C2)cc1 -0.88%
COc1ccc(CN(C)Cc2nc3cc(OC)c(OC)cc3c(=O)[nH]2)c(OC)c1 -1.12%
CC(C)c1c(C(=O)N/N=C/c2ccccc2C(=O)O)nnn1-c1nonc1N -7.76%
CC(C)Nc1nnc(SCC(=O)c2c[nH]c3ccccc23)s1 -3.26%
O=C(COc1ncnc2c(Cl)cc(Cl)cc12)N1CCN(S(=O)(=O)c2ccccc2)CC1 -7.02%
Cc1cc(C)c(C#N)c(SCS(=O)c2ccc(C(C)(C)C)cc2)n1 (centres undefined) 1.37%
COc1ccc(CCNC(=O)C(=O)NCc2ccccc2C)cc1OC -1.17%
Cn1cc(S(=O)(=O)NC(c2ccccc2)c2ccccc2)c(=O)n(C)c1=O -0.16%
COc1ccc(CCNC(=O)NS(=O)(=O)c2ccc(C)cc2)cc1OC -2.28%
O=C(Nc1cccc(C(=O)NC2CC2)c1)c1ccc(F)c(S(=O)(=O)N2CCOCC2)c1 4.42%
Oc1ccc(/C=N/N(Cc2ccccc2)c2ccccc2)cc1 8.8%
N#Cc1ccccc1S(=O)(=O)N1CCN(Cc2c(O)ccc3ccccc23)CC1 -5.71%
Cc1ccc(C(=O)OCC(=O)NC(=O)Cc2ccccc2)c(O)c1 0.78%
COc1ccc(F)c(-c2nc(CN3CCC(c4ccccc4)CC3)c(C)o2)c1 -0.88%
CCC[C@@H]1C[C@@]1(CCC)[C@@H](NC(=O)c1ccccc1)c1ccc(C(=O)OC)cc1 -0.95%
C/C(CC(=O)NC(C)c1ccccc1)=N\NC(N)=S (centres undefined) -2.12%
COc1cc2ccccc2cc1C(=O)N(CCN(C)C)c1nc2c(F)cccc2s1 3.31%
O=C(c1ccncc1)N1CCN(S(=O)(=O)c2cccc([N+](=O)[O-])c2)CC1 2.5%
CN(CC(=O)Nc1ccc(Cl)cc1)CC(=O)Nc1cccc2ccccc12 -7.6%
COc1ccc(NC(=O)c2cc(-c3ccc(C)o3)nc3ccccc23)cc1 3.74%

Tm shift relative to glycine control, active:
O=C(Nc1ccc(O)cc1)c1ccc(NC(=O)c2ccco2)cc1 25%
O=C(CSc1ccc(-c2ccc(-n3cccn3)cc2)nn1)Nc1ccc([N+](=O)[O-])cc1 21.1%
Cc1cc(C)cc(NC(=S)NCCc2c[nH]c3ccccc23)c1 20.2%
CN(CCC#N)c1ncnc2scc(-c3ccccc3)c12 10.9%
C=CCc1cccc(/C=N/NC(=O)COc2ccc(-n3cnnn3)cc2)c1O 24.6%
CCc1cccc(NC(=O)COC(=O)C2CCN(c3ccc(C(F)(F)F)cn3)CC2)c1 12.6%
CC(=O)Nc1ccc(-c2csc(NC(=O)Nc3ccccc3)n2)cc1 26.9%
O=C(/C=C/c1ccco1)Nc1cccc(-c2nc3ccccc3[nH]2)c1 22.5%
Cc1ccc2nc(Nc3ccccc3)cc(C)c2c1 30.3%
O=C(Nc1cccc(F)c1)c1cc(-c2ccco2)nc2ccccc12 11.7%
Cc1c(CC(=O)NCC(=O)NCC(=O)O)c(=O)oc2cc3oc4c(c3cc12)CCCC4 31.7%
Cc1cccc(N=Nc2c(O)[nH]c3ccc(F)cc23)c1 10.2%
N#CCc1c[nH]c2ccc([N+](=O)[O-])cc12 14%
Cc1ccc(NC(=O)c2sc3nc(N)c(C#N)cc3c2N)cc1 10.3%
O=C1c2ccccc2C(=O)N1CCC#Cc1ccc2cc(C3(O)CCCCC3)oc(=O)c2c1 35.3%
O=C(Nc1ccccc1C(F)(F)F)c1cc(-c2ccc(O)cc2)on1 12.7%
CC(=O)Nc1ccc(NC(=O)COc2ccc(-c3ccccc3)cc2)cc1 12.4%
COC(=O)N/N=C/c1cn(CCCOc2ccc(C)cc2)c2ccccc12 12.8%

— PubChem BioAssay AID1259313 (Sanford-Burnham Center for Chemical Genomics, 2017)
